Experimental data: PubChem BioAssay (NCATS)
Where “and” joins values, the source holds several entries; their conditions need not be identical. Equal values may be shown once. Inconclusive results are not listed. Calls of active or inactive are those of the source. Unless noted, calls follow the shape of the dose curve; as a rule, active = well fitted curve in the direction sought with a large enough effect; inconclusive = small, poorly fitted or top-dose-only effect, or another doubt; inactive = no such curve, though single readings can be large; an effect the other way counts as inactive or inconclusive.

Key:
[1] = Cell Viability - BJ (AID 421; calls by dose curve;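 also: potency is read from the fitted curve at half-maximal effect; cells exposed to compound for 40 hours at 37 °C before readout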); conditions: BJ fibroblast viability, qHTS
Outline: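 Cytotoxicity as drop in intracellular ATP (CellTiter-Glo, 20 min RT) after 40 hr compound exposure of BJ fibroblasts at 37 °C. Titrations scaled between DMSO and 100 uM tamoxifen, Hill-fitted for AC50.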

[2] = Cell Viability - HepG2 (AID 433; calls by dose curve;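 also: potency is read from the fitted curve at half-maximal effect; potency for ATP loss meaning cytotoxicity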); conditions: qHTS
Outline: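 HepG2 hepatocellular carcinoma cells (1500/well) were treated with compounds for 40 h at 37 °C in complete medium; intracellular ATP was read by CellTiter-Glo luminescence. Data were normalized to DMSO and 100 uM tamoxifen, and AC50 came from Hill fits.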

[3] = Cell Viability - MRC5 (AID 434; calls by dose curve;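 also: potency is read from the fitted curve at half-maximal effect; potency reflects cytotoxicity seen as loss of intracellular ATP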); conditions: MRC5 lung fibroblast viability, qHTS
Outline: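 Decrease in intracellular ATP, quantified by luciferase light output, reflects compound toxicity toward MRC5 cells exposed for 40 hr in complete culture medium. Concentration-response curves, scaled between DMSO and 100 uM tamoxifen, gave AC50 values.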

[4] = Cell Viability - SK-N-SH (AID 435; calls by dose curve;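 also: potency is read from the fitted curve at half-maximal effect; compound exposure lasted 40 h at 37 °C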); conditions: SK-N-SH neuroblastoma cell viability qHTS
Outline: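 SK-N-SH human neuroblastoma cells (1500/well) were exposed to compounds in complete medium for 40 h at 37 °C, and intracellular ATP was then measured by CellTiter-Glo luminescence. AC50 was taken from Hill fits, normalized to DMSO and 100 uM tamoxifen.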

[5] = Cell Viability - NIH 3T3 (AID 541); conditions: NIH 3T3 cell viability, qHTS; activity change, negative = cytotoxicity: at 92.2 µM (top of the series);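 also: plate controls were DMSO alone for no effect and tamoxifen positive control for full effect; nearly all actives have a fitted effect of over 25% in size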
Outline: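 In this cytotoxicity screen, acute toxicity is scored as an ATP drop measured by CellTiter-Glo in NIH 3T3 fibroblasts following a 40 hr, 37 °C incubation with compound.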

[6] = Cell Viability - HUV-EC-C (AID 542); conditions: HUV-EC-C endothelial cell viability, qHTS; series mostly up to 92.2 µM; also: % is scaled to controls: 0 for no effect and ±100 for the full control effect; nearly all actives have a fitted effect of over 35% in size
Outline: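 Concentration-dependent ATP loss in HUV-EC-C cells is the measure. Exposure lasts 40 hr at 37 °C; luminescence follows CellTiter-Glo addition, and Hill fits give AC50.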

[7] = Cell Viability - H-4-II-E (AID 543); conditions: H-4-II-E rat hepatoma viability; series mostly up to 92.2 µM; also: nearly all actives have a fitted effect of over 35% in size; also: potency is read from the fitted curve at half-maximal effect
Outline: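 AC50 from Hill-modelled qHTS concentration-response curves. H-4-II-E rat hepatoma cells in complete medium, 40 hr exposure at 37 °C, viability by CellTiter-Glo ATP luminescence.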

[8] = Cell Viability - SH-SY5Y (AID 544); conditions: SH-SY5Y neuroblastoma cell viability; viability change, negative = cytotoxic: at 92.2 µM (top of the series); also: nearly all actives have a fitted effect of over 55% in size
Outline: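 Quantitative HTS in SH-SY5Y neuroblastoma cells, 40 hr treatment at 37 °C, ATP content by luciferase luminescence; AC50 from Hill fits.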

[9] = Cell Viability - Renal Proximal Tubule (AID 545); conditions: renal proximal tubule cells viability; at 91.7 µM (top of the series), primary cells of rat origin unless noted; also: nearly all actives have a fitted effect of over 40% in size
Outline: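 Primary rat renal proximal tubule cells (1000/well) were treated with compounds for 40 hr at 37 °C in complete medium. Intracellular ATP was measured by CellTiter-Glo luminescence, and AC50 values came from Hill-equation fits of concentration-response data.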

[10] = Cell Viability - Mesenchymal (AID 546); conditions: mesenchymal cells viability, qHTS; series mostly up to 91.7 µM;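 also: cells exposed to compound for 40 hours before reading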
Outline: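 In this qHTS cytotoxicity format, glomerulus-derived human mesenchymal kidney cells received compound for 40 hr, then luciferase-based ATP quantitation. Concentration-response data were fitted with the Hill equation.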

[11] = Cellular Toxicity (caspase-3) HepG2 (AID 654); conditions: HepG2 caspase-3 activation, luminescence, 0% = DMSO only, 100% = tamoxifen; series mostly up to 92.2 µM;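 also: cells exposed to compound for 16 hours before reading; 0% = DMSO alone and 100% = caspase signal from 100 µM tamoxifen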
Outline: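 Concentration-response AC50 values reflect caspase-3/7 induction in HepG2 cells after 16 hours of compound exposure, quantified by luminescence from liberated aminoluciferin and referenced to 100 uM tamoxifen as full stimulation.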

[12] = Cellular Toxicity (caspase-3) Jurkat (AID 655); conditions: Jurkat caspase-3 activation, luminescence, DMSO = 0%, tamoxifen = 100%; at 92.2 µM (top of the series);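 also: cells exposed to compound for 16 h at 37 °C before reading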
Outline: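 Jurkat cells (5000/well) in complete medium were treated with compounds for 16 hr at 37 °C, then Caspase-Glo 3/7 luminescence was read after 20 min at room temperature. Data normalized to DMSO (basal) and 100 uM tamoxifen (100%); AC50 from Hill fit.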

[13] = Cellular Toxicity (caspase-3) SHSY5Y (AID 657); conditions: SH-SY5Y caspase-3 activation, DMSO zero, 10 µM staurosporine = 100%; series mostly up to 91.7 µM;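 also: cells exposed to compound for 16 hours at 37 °C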
Outline: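 SH-SY5Y human neuroblastoma cells (1500/well) were treated with compounds for 16 h at 37 °C, then Caspase-Glo 3/7 luminescence was read after 1 h at room temperature. Data normalized to DMSO and 10 uM staurosporine; AC50 from Hill fits.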

[14] = Cellular Toxicity (caspase-3) BJ (AID 658); conditions: BJ fibroblasts, luminescence, normalized: DMSO 0%, staurosporine 100%; series mostly up to 91.7 µM
Outline: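 Plated BJ cells (1000/well) rested 5 hr, received compound for 16 hr at 37 °C, then Caspase-Glo 3/7 reagent for 1 hr at room temperature before luminescence reading.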

[15] = Cellular Toxicity (caspase-3) MRC-5 (AID 659); conditions: MRC-5 cells, luminescence, normalized: DMSO 0%, 10 µM staurosporine 100%; series mostly up to 91.7 µM
Outline: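 Apoptosis readout in MRC-5 cells: luciferase light generated after caspase 3/7 cleaves a peptide-aminoluciferin substrate, measured post 16 hr compound incubation at 37 °C.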

[16] = qHTS Assay for Identification of Small Molecule Inducers of Hypoxia Response (AID 2120; active = well fitted curve in the direction sought with a large enough effect in the signal ratio, with a control signal flat, not every such curve was filed as active; the % refers to the signal ratio; also: 0% is about no effect); conditions: hypoxia response reporter cells, beta-lactamase ratio readout; series mostly up to 104 µM
Outline: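 HRE-bla ME-180, 2500 cells/well, 0.5% dialyzed FBS medium; cpd titration, 17 h 37 degrees C; CCF4 2.5 h RT; Ex 405, Em 460/530 ratio -> %Activity, AC50.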

[17] = qHTS assay for small molecule antagonists of retinoid X receptor alpha signaling (AID 588546; active = well fitted inhibition curve with a large enough effect in the signal ratio, with a control signal flat, not every such curve was filed as active; the % refers to the signal ratio;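 also: cells stimulated with 9-cis-retinoic acid as agonist; % is scaled to controls: 0 for no effect and ±100 for the full control effect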); conditions: HEK293T RXRa-UAS-bla, beta-lactamase ratio, antagonist mode; measured here: W530 green channel, cytotoxicity proxy
Outline: (§1)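 Beta-lactamase reporter inhibition, read as CCF4 fluorescence ratio (ex 405, em 460/530 nm) after 2 h at RT. HEK293T UAS-bla cells, 2500/well, were stimulated with 9-cis-RA at 500 or 100 nM final alongside test compound for 18 h at 37 C.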

[18] = target: Retinoic acid receptor RXR-alpha (Homo sapiens) (UniProt P19793); test: as above; conditions: HEK293T RXRa-UAS-bla, beta-lactamase ratio, antagonist mode
Outline: as §1

[19] = target: Tumor necrosis factor (Homo sapiens) (UniProt P01375); test: qHTS assay to identify small molecules that stimulate Tumor Necrosis Factor-alpha (TNF-alpha) secretion (AID 651757; active = well fitted curve in the direction sought with a large enough effect in the signal ratio; the % refers to the signal ratio; also: 0% is about no effect); conditions: Human cells, HTRF 665/615 ratio; series mostly up to 92.2 µM
Outline: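 Using 3000 THP-1 cells per well, compounds and controls were applied for 17 hrs at 37 C. Detection followed with two labeled anti-TNF-alpha antibodies (cryptate donor, XL665 acceptor) for 3 hr at room temperature, measured by TR-FRET.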

[20] = qHTS assay for environmental chemicals that activate the Aryl hydrocarbon Receptor (AhR) signaling pathway (AID 651777); conditions: 1A2-DRE human hepatoma cells, luciferase, 24 h; activation: stronger effect = higher value; also: % of control where 0% means no effect; nearly all actives have a fitted effect of over 15% in size
Outline: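 Induction of CYP1A2 transcription through AhR is detected by luciferase in 1A2-DRE hepatoma cells. Compounds or DMSO act for 24 hr at 37 C before a 30 min One-Glo step at room temperature.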

Sequence of Tumor necrosis factor (Homo sapiens) (P01375 whole entry, looked up): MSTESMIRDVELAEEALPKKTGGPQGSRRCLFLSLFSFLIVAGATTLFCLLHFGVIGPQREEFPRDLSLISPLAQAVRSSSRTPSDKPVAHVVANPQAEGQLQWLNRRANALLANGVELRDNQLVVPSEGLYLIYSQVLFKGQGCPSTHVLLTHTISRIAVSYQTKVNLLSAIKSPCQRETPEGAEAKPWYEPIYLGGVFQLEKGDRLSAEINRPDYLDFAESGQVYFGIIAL
Sequence of Retinoic acid receptor RXR-alpha (Homo sapiens) (P19793 whole entry, looked up): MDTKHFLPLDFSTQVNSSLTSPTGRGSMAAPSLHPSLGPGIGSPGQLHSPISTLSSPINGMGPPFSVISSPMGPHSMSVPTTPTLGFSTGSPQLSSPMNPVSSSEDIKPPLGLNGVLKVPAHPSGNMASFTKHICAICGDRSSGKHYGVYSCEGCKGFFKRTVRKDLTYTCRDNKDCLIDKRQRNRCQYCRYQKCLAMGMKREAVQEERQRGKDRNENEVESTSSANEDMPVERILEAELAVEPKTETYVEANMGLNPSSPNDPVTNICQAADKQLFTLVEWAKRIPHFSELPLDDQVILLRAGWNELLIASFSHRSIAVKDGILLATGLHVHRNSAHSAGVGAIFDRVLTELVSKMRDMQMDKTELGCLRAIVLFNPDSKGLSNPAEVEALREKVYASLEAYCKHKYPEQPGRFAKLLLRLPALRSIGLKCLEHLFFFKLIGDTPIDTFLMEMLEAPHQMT

Brc1ccc(Oc2cc(Br)c(Br)cc2Br)c(Br)c1
inactive: Potency [1] > 92 µM | Potency [2] > 92 µM | Potency [3] > 92 µM | Potency [4] > 92 µM | activity change, negative = cytotoxicity [5] -13.1% and -22.5% | Potency [6] | Potency [7] | Potency [8] | activity change, negative = cytotoxicity [9] -20.3% [at 91.7 µM] and -14.3% [at 91.7 µM] | outcome [10] | outcome [11] | caspase-3 activation [12] 17.5% | outcome [13] | outcome [14] | outcome [15] | outcome [16] | max response [18] -5.38% and -23.6% | outcome [19] | activation [20] 5.38% and 0.601% and 5.34%
10.6% and 6.53%: max response [17]

C=CC(N)=O
-10.1% and 0.0016% and -8.94%: max response [17]
inactive: Potency [1] > 92 µM | Potency [2] > 92 µM | Potency [3] > 92 µM | Potency [4] > 92 µM | activity change, negative = cytotoxicity [5] 5.3% and 3.72% | Potency [6] | Potency [7] | Potency [8] | activity change, negative = cytotoxicity [9] 6.17% and -0.476% | outcome [10] | outcome [11] | caspase-3 activation [12] 0.421% and 0.897% | outcome [13] | outcome [14] | outcome [15] | outcome [16] | max response [18] 17% and -9.44% and -5.75% | outcome [19] | activation [20] 0.655% and -0.766% and 0.336%

C=CC(C)=O
inactive: Potency [1] > 92 µM | Potency [2] > 92 µM | Potency [3] > 92 µM | Potency [4] > 92 µM | activity change, negative = cytotoxicity [5] -2.38% | Potency [6] | Potency [7] | Potency [8] | activity change, negative = cytotoxicity [9] 14% | outcome [10] | outcome [11] | caspase-3 activation [12] -0.622% | outcome [13] | outcome [14] | outcome [15] | outcome [16] | max response [18] 8.07% | outcome [19] | activation [20] 1.86%
-5.91%: max response [17]

CC(C)(C)OO
-3.93% and -2.51%: max response [17]
inactive: Potency [1] > 92 µM | Potency [2] > 92 µM | Potency [3] > 92 µM | Potency [4] > 92 µM | activity change, negative = cytotoxicity [5] -4.73% and 1.03% | Potency [6] | Potency [7] | Potency [8] | activity change, negative = cytotoxicity [9] -2.92% and -10.1% | outcome [10] | outcome [11] | caspase-3 activation [12] 16.6% and 4.19% | outcome [13] | outcome [14] | outcome [15] | outcome [16] | max response [18] 34% and 10.1% | outcome [19] | activation [20] -0.688% and -2.1%

BrCCBr
inactive: Potency [1] > 92 µM | Potency [2] > 92 µM | Potency [3] > 92 µM | Potency [4] > 92 µM | activity change, negative = cytotoxicity [5] -25.3% | Potency [6] | Potency [7] | Potency [8] | activity change, negative = cytotoxicity [9] -6.16% | outcome [10] | outcome [11] | caspase-3 activation [12] -0.244% | outcome [13] | outcome [14] | outcome [15] | outcome [16] | max response [18] 9.69% and -0.139% | outcome [19] | activation [20] -1.12% and 0.568%
-10.6% and -9.29%: max response [17]

Clc1nc(Cl)nc(Cl)n1
active: viability change, negative = cytotoxic [8] -96.5%
inactive: Potency [1] > 92 µM | Potency [2] > 92 µM | Potency [3] > 92 µM | Potency [4] > 92 µM | activity change, negative = cytotoxicity [5] -8.17% | Potency [6] | Potency [7] | activity change, negative = cytotoxicity [9] -4.88% | outcome [10] | outcome [11] | caspase-3 activation [12] 0.301% | outcome [13] | outcome [14] | outcome [15] | outcome [16] | max response [18] 12.3% and -0.616% | outcome [19] | activation [20] 1.36% and 0.55%
-2.29% and -4.83%: max response [17]

C=C(C)C#N
inactive: Potency [1] > 92 µM | Potency [2] > 92 µM | Potency [3] > 92 µM | Potency [4] > 92 µM | activity change, negative = cytotoxicity [5] -26.6% | Potency [6] | Potency [7] | Potency [8] | activity change, negative = cytotoxicity [9] 0.281% | outcome [10] | outcome [11] | caspase-3 activation [12] 1.57% | outcome [13] | outcome [14] | outcome [15] | outcome [16] | max response [18] -5.47% and -20.9% | outcome [19] | activation [20] -0.895% and 0.596%
2.43% and -11.4%: max response [17]

CC(C)(OO)c1ccccc1
inactive: Potency [1] > 92 µM | Potency [2] > 92 µM | Potency [3] > 92 µM | Potency [4] > 92 µM | Potency [6] | activity change, negative = cytotoxicity [9] -8.61% | outcome [10] | outcome [11] | caspase-3 activation [12] -2.32% | outcome [13] | outcome [14] | outcome [15] | outcome [16] | max response [18] 2.62% and 5.92% | outcome [19] | activation [20] 0.536% and 0.232%
16% and -6.37%: max response [17]
active: activity change, negative = cytotoxicity [5] -123% | Potency [7] 25.1 µM | viability change, negative = cytotoxic [8] -82.7%
